Compound activity (PubChem)
Sampled rows, rich in hits. Any-hit rate of the full collection: about 3.6%.
D1 antagonist = human D1 dopamine receptor antagonism; HEK293 TREx D1 cells, calcium flux, dopamine EC80; active compounds read low; 360,000 tested, 3.2% active; P21728; AID 504652; activity change, negative = inhibition, % at 10 µM; in the data active means activity change below about -30%; further: on the % scale 0 is the no-effect control and ±100 the full control effect
Target sequence (P21728 whole entry, looked up): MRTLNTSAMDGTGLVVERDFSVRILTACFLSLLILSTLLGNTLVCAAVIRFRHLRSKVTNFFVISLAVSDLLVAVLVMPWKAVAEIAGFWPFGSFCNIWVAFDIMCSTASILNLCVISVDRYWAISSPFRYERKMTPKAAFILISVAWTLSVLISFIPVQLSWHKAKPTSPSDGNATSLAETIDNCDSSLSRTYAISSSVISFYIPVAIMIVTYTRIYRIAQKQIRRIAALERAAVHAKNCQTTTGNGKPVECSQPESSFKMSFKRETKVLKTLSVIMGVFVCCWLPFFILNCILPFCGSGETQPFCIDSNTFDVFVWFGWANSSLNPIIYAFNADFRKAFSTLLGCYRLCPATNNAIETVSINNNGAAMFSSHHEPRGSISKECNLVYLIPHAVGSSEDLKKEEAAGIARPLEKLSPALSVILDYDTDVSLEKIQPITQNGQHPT
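Calcium flux readout: force-coupled, inducible Hek293 Trex D1 line, cells induced overnight at 30 C with tetracycline, dye-loaded 30–90 min at RT. Antagonism scored against EC80 dopamine challenge given 180 s after compound.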
TRHR enhancer = TRH receptor (human) allosteric enhancement; TRHR cells, fluo-8 calcium fluorescence, EC20 TRH enhancement; P34981; 360,000 tested, 0.66% active; AID 493056; enhancement, % at 2 µM; in the data active means enhancement above about 30%; further: 0% is about no effect
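Enhancer read-out: after compound pinning and an initial kinetic agonist-mode read, an EC20 of TRH (10 nM final) was injected and fluo-8 calcium signal (Ex 480/Em 530) followed at 1 s/cycle for 100 cycles in TRHR-expressing cells.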
D1 agonist = agonists of human D1 dopamine receptor | HEK293 T-REx D1 cells, calcium flux, agonist mode | activation, % at 2 µM | 360,000 tested, 1% active | AID 504660; further: 0% is about no effect
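Agonism was scored from calcium flux recorded over 180 s (1 read/s) after pintool compound addition, following a 10-cycle baseline. Cells were inducible force-coupled HEK293 TREx D1, plated overnight at 30 C and loaded with no-wash calcium dye.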
D1 PAM = enhances dopamine response at the human D1 receptor; AID 504651; P21728; HEK293 TREx D1 cells, calcium flux, dopamine EC20 potentiation; potentiation, % at 10 µM; 360,000 tested, 0.036% active; in the data active means potentiation above about 30%; further: 0% is about no effect
LDHA block = inhibitors of human lactate dehydrogenase A; P00338; purified LDHA, NADH/diaphorase-resazurin fluorescence; active compounds read low; activity change, % (values are at about 110 or 230 µM); 480,000 tested, 0.15% active; in the data active means activity change below about -30%;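 further: plate controls were DMSO wells for no effect and wells without enzyme for full effect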
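Human LDH5 (2 nM) was incubated with 0.06 mM NADH and 0.2 mM pyruvate for 5 min at room temperature in Tris pH 7.4. Remaining NADH was coupled through diaphorase/resazurin, and resorufin fluorescence was read at 0 and 20 min.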
TRHR agonist = activates the human TRH receptor | P34981 | TRHR cells, calcium flux fluo-8, FDSS agonist mode | activation, % at 2 µM | 360,000 tested, 0.18% active; further: 0% is about no effect
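TRHR-expressing cells loaded with fluo-8 calcium dye; 23 nL library compound pin-transferred, kinetic FDSS fluorescence (Ex 480/Em 530) recorded about 180 s for agonist-induced calcium release, before a 10 nM TRH EC20 addition for potentiator mode.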
Numbers without * were called inactive. Unless noted, no stated cut-off is given here; in the data, active means activation above about 30%; inactive means the rest.

Screening CC(C)CN(C(=O)COc1ccc(-c2nnco2)cc1)C1CCS(=O)(=O)C1 (stereo unspecified) returned D1 antagonist -47.2*, TRHR enhancer -2.6, D1 agonist 1.3, D1 PAM 2.9, LDHA block -2.1 and TRHR agonist 0.8.
For CCC(C)Sc1ccc(N)c(C(F)(F)F)c1 (stereo unspecified) the results were LDHA block 2.4.
Screening CCOC(=O)C1CCN(CCC(=O)Nc2c(C(=O)OC)[nH]c3ccc(F)cc23)CC1 returned LDHA block -4.0.
For C/C=C/c1ccc(OC)c(OC(C)=O)c1 the results were D1 antagonist -76.3*, TRHR enhancer -5.1, D1 agonist 0.8, D1 PAM -5.7, LDHA block -0.9 and TRHR agonist -0.2.
For O=C(/C=C/c1ccc(Cl)cc1)Nc1ccccc1-c1ccccc1 the results were LDHA block 1.2.
`COc1ccc(NC(=O)CCNS(=O)(=O)c2ccc(Br)s2)cc1` gave LDHA block -3.7.
`CC1CCN(Cc2ccc(-c3nnn(CC(=O)NC4CCCCC4)n3)cc2)CC1` gave D1 antagonist -19.4, TRHR enhancer -4.7, D1 agonist -1.3, D1 PAM -1.2, LDHA block -5.6 and TRHR agonist -0.2.
`O=C(CN1c2ccccc2Sc2ccccc21)NNC(=O)Nc1ccc(Cl)cc1` gave D1 antagonist -35.6*, TRHR enhancer 36.8*, D1 agonist 0.4, D1 PAM -11.0, LDHA block -5.9 and TRHR agonist 0.1.
Cn1c(SCc2c(F)cccc2Cl)nc2ccccc2c1=O was read as D1 antagonist 23.8, TRHR enhancer -1.9, D1 agonist -0.9, D1 PAM 8.1, LDHA block -6.9 and TRHR agonist 0.1.
For CN(Cc1ccccc1)c1nc2c(S(=O)(=O)c3cccc(Cl)c3)nnn2c2ccsc12 the results were D1 antagonist -32.1*, TRHR enhancer 6.8, D1 agonist 1.8, D1 PAM -3.1, LDHA block -9.4 and TRHR agonist -0.2.
`CN(C)CCNC(=O)C(=O)Nc1cccc2[nH]ccc12` gave LDHA block 5.3.
`CN(Cc1ccccc1F)C(=O)c1ccc(Oc2ccccc2)cc1` gave D1 antagonist -31.2*, TRHR enhancer -7.2, D1 agonist 2.8, D1 PAM -8.8, LDHA block 0.2 and TRHR agonist 0.0.
Cc1ccc(C(C)C)cc1NC(=O)Nc1ccc([N+](=O)[O-])cc1 was read as D1 antagonist -48.6*, TRHR enhancer -6.9, D1 agonist 16.8, D1 PAM -14.4, LDHA block -1.0 and TRHR agonist 2.6.
O=C(CCn1c(=O)[nH]c2ccsc2c1=O)N1CCN(c2ccc([N+](=O)[O-])cc2)CC1 was read as D1 antagonist -2.0, TRHR enhancer 36.2*, D1 agonist 3.8, D1 PAM 5.3, LDHA block -0.9 and TRHR agonist 0.1.
CN(C)CCN(Cc1ccco1)C(=O)c1cc2c(s1)-c1ccccc1OC2 was read as D1 antagonist -70.0*, TRHR enhancer 1.3, D1 agonist 7.1, D1 PAM -4.5, LDHA block -4.4 and TRHR agonist 0.0.
`O=C(Nc1ccc2nc3n(c(=O)c2c1)CCCCC3)c1c(F)ccc([N+](=O)[O-])c1F` gave D1 antagonist -41.9*, TRHR enhancer 6.0, D1 agonist 5.3, D1 PAM -1.3, LDHA block -4.9 and TRHR agonist 3.5.
For COc1ccc(OC)c(C(=O)NC(CC(N)=O)c2ccc(NCc3ccc(F)c(F)c3)c([N+](=O)[O-])c2)c1 (stereo unspecified) the results were D1 antagonist 19.1, TRHR enhancer 35.7*, D1 agonist 2.2, D1 PAM 0.8, LDHA block -0.8 and TRHR agonist -0.4.
FC(F)(F)c1ccc(CCNC(=S)NCCc2ccccc2)cc1 was read as LDHA block -3.3.
`CCOc1ccc2nc(NC(=O)C(NS(=O)(=O)c3cccc4nsnc34)C(C)C)sc2c1` (stereo unspecified) gave D1 antagonist -33.5*, TRHR enhancer -4.7, D1 agonist -0.2, D1 PAM -5.9, LDHA block -1.6 and TRHR agonist -1.3.
Screening COc1ccc2oc(-c3ccccc3)c(C(=O)N(C)C)c2c1 returned D1 antagonist -70.0*, TRHR enhancer -0.4, D1 agonist 2.0, D1 PAM -1.9, LDHA block 1.4 and TRHR agonist 0.3.
Screening CCC/C=C(/CC)C[N+]1(C)CCCCC1 returned LDHA block 0.3.
Screening COC(=O)c1cc(=O)n(CCc2ccc(OC)cc2)c(=Nc2ccc(F)c(Cl)c2)s1 returned D1 antagonist -59.7*, TRHR enhancer 3.0, D1 agonist 7.3, D1 PAM -7.9, LDHA block -12.5 and TRHR agonist -0.5.
Screening CC(C)(C)NCC(O)Cn1cc(C=O)c2ccccc21 (stereo unspecified) returned D1 antagonist 12.7, TRHR enhancer 2.0, D1 agonist 2.4, D1 PAM 4.5, LDHA block -2.2 and TRHR agonist 1.7.
Cc1ccc(C)c(/C=C/C(=O)c2cccc([N+](=O)[O-])c2)c1 was read as LDHA block 8.6.
For Cc1ccc(N=C2NC(=O)S/C2=C\c2ccco2)cc1 the results were D1 antagonist -36.1*, TRHR enhancer 0.5, D1 agonist 9.4, D1 PAM -8.0, LDHA block -10.0 and TRHR agonist -0.8.
`C[C@@H](NC(=O)c1nc[nH]c1C(=O)NCC(=O)OCc1ccccc1)c1ccccc1` gave D1 antagonist -22.9, TRHR enhancer 30.1*, D1 agonist 0.2, D1 PAM -6.8, LDHA block -1.4 and TRHR agonist -1.0.
`CCCOc1ccc(/C=C/C(=O)Nc2cccc3cccnc23)cc1OC` gave LDHA block 0.9.
`Cc1ccc(-n2sc3ccccc3c2=O)cc1` gave D1 antagonist -15.4, TRHR enhancer 8.0, D1 agonist 9.9, D1 PAM -1.6, LDHA block -35.4* and TRHR agonist 2.6.
Screening CCNc1c(NC(=O)Nc2ccccc2C)c(=O)oc2ccccc12 returned LDHA block 0.0.
